Eleven molecules from PubChem BioAssay (NCATS) can be followed below.

Inconclusive results are not listed. Values without a mark were called inactive. Calls of active or inactive are those of the source. Calls follow the shape of the dose curve; as a rule, active = well fitted curve in the direction sought with a large enough effect; inconclusive = small, poorly fitted or top-dose-only effect, or another doubt; inactive = no such curve, though single readings can be large; an effect the other way counts as inactive or inconclusive.

For one test, the system named is Tov112D. The experiment in a line: Primary qHTS to identify gynecologic anti-cancer compounds using libraries of approved drugs and bioactive compounds (AID 1345084). Also: nearly all actives have a fitted effect of over 55% in size. The settings on record: Gynecologic cancer cell panel viability, ATPlite luminescence, 48 h; series mostly up to 57.5 µM. The method in brief:
(§1)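 Cells, 1,000 per well, were allowed to settle for 16 h at 37 C before compound addition. Five concentrations were tested for 48 h, and viability was read by ATPlite luminescence after 15 min at room temperature.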

The nature of test [1]: qHTS assay to identify inhibitors of the type 1 interferon - major histocompatibility complex class I in skeletal muscle: Counter screen cell viability and HiBit confirmation (AID 1347412). As to all read-outs here: nearly all actives have a fitted effect of over 60% in size. Conditions: iHSKM muscle cells + IFN-b, HiBiT or CellTiter-Glo, 24 h; for Potency: HiBiT; for activity change, negative = inhibition: Viability, at 45.9 µM (top of the series). The method in brief: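 Duplicate plates, pinned identically: one read for HiBiT-tagged endogenous HLA-B luminescence, the other for ATP-content viability via CellTiter Glo. Cells were genome-engineered human myoblasts given 4 ng/ml IFN-b; compounds 12-pt, 1:3 from 46 uM final; 24 hr exposure.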

In a further test the test system is Tov-21-G. As to the kind of experiment: Primary qHTS to identify gynecologic anti-cancer compounds using libraries of approved drugs and bioactive compounds (AID 1345084). Also: nearly all actives have a fitted effect of over 55% in size. The settings on record: Gynecologic cancer cell panel viability, ATPlite luminescence, 48 h; series mostly up to 57.5 µM. The method in brief:
as §1

Test [2] can be described thus: Drug repurposing screens with cells derived from glioblastoma tumor samples (AID 1345199). Also: nearly all actives have a fitted effect of over 40% in size. Conditions: GBM patient neurospheres viability, ATP luminescence, 48 h. The method in brief: (§2)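 Four patient lines of CD133+ GBM neurospheres were screened at several concentrations; hits were retested in those lines plus three slower-growing GBM lines, using 48-hour treatment and ATP-based viability.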

The next test deals with astro. Described as above. The settings on record: viability, ATP luminescence, 48 h; series mostly up to 45.9 µM. The method, boiled down:
as §2

Where [3] appears, read: at 46.1 µM (top of the series), tumour line C.
Where [4] appears, read: at 20 µM (top of the series), tumour line C.
The mark [5] stands for this setting: at 21.2 µM (top of the series), tumour line B.
Setting [6] is: at 21.2 µM (top of the series), tumour line D.
The mark [7] stands for this setting: at 21.3 µM (top of the series), tumour line A.
% is scaled to controls: 0 for no effect and ±100 for the full control effect; potency is read from the fitted curve at half-maximal effect.

Regarding `CC(=O)Nc1sc2c(c1-c1nc3ccccc3s1)CNC2`, the Potency result in the test with Tov112D was “inactive”.

`c1nc2nc(Nc3ccc(N4CCOCC4)cc3)nc(NC3CCCCC3)c2[nH]1`: the Potency result in the test on Tov112D was “inactive”. Also, the Potency in test [1] was 6250 nM (active).

For `OCCCNc1cc(-c2ccnc(Nc3cccc(Cl)c3)n2)ccn1`, the Potency with Tov-21-G was 158 nM (active); in the test on Tov112D, 316 nM (active); in test [1], 125 nM (active). Further, the activity change, negative = inhibition in test [1] was 15.1%.

Regarding `Cc1[nH]nc2ccc(-c3cncc(OC[C@@H](N)Cc4ccccc4)c3)cc12`, the Potency in the test with Tov-21-G is 2820 nM (active); in the test with Tov112D it was 2000 nM (active); in test [1] it was 991 nM (active). Besides, the activity change, negative = inhibition in test [1] was -12.9%.

On to `CC(=O)SC[C@@H](C)C(=O)N1CCC[C@H]1C(=O)N[C@@H](Cc1ccccc1)C(=O)O`, for which the Potency entry in the test with Tov-21-G, with Tov112D and in the test on astro was “inactive” each time. The activity, negative = cell killing in test [2] (at 45.9 µM (top of the series), tumour line B) is -6.65%; in test [2] (at 45.9 µM (top of the series), tumour line D), 2.25%; in test [2] (setting [3]), -6.2%.

`CC(C)c1cc(-c2n[nH]c(=O)n2-c2ccc3c(ccn3C)c2)c(O)cc1O`: the Potency is 282 nM (active) with Tov-21-G and 17.6 nM (active) in test [1].

As for `O=C(O)C1(Cc2cccc(Nc3nccs3)n2)CCC(Oc2cccc(Cl)c2F)CC1` (stereo not drawn), in the test on Tov112D, the Potency was 1000 nM (active).

On to `CC(C)(C)NC(=O)[C@H]1CN(Cc2cccnc2)CCN1C[C@@H](O)C[C@@H](Cc1ccccc1)C(=O)N[C@H]1c2ccccc2C[C@H]1O`, for which the activity, negative = cell killing in test [2] (setting [3]) is 35.7%. Further, the Potency in test [2] (tumour line A) was 17800 nM (active).

Regarding `C[C@H]1C[C@@H]2[C@@H]([C@@H](O)C[C@@]3(C)[C@H]2CC[C@]3(O)C(=O)CO)[C@@]2(C)C=CC(=O)C=C12`, the activity, negative = cell killing in test [2] (setting [4]) is -10.7%; in test [2] (setting [5]) it was -18.9%; in test [2] (setting [6]) it was -26.6%; in test [2] (setting [7]), -9.28%.

As to `COc1ccc(CC2c3cc(OC)c(OC)cc3CC[N+]2(C)CCC(=O)OCCCCCOC(=O)CC[N+]2(C)CCc3cc(OC)c(OC)cc3C2Cc2ccc(OC)c(OC)c2)cc1OC` (stereo not drawn), the activity, negative = cell killing in test [2] (setting [4]) is -5.82%; in test [2] (setting [5]), -8.61%; in test [2] (setting [6]), -8.93%; in test [2] (setting [7]) it was -14%.

Take `COC(=O)C[C@](O)(CCCC(C)(C)O)C(=O)O[C@@H]1C(OC)=C[C@]23CCCN2CCc2cc4c(cc2[C@H]13)OCO4`: the figures for the Potency in test [2] (tumour line A), in test [2] (tumour line B) and in test [2] (tumour line D) were 224 nM (active), 316 nM (active) and 1000 nM (active), respectively.
